# Assay results taken from publication PMC7862700, “An all-to-all approach to the identification of sequence-specific readers for epigenetic DNA modifications on cytosine”.
# Key:
# Assay in all cases: DAPPL (digital affinity profiling via proximity ligation, sequencing); 10 mM Tris-HCl pH 7.5, 50 mM NaCl, 1 mM DTT, 4% glycerol, room temperature, 30 min; GST-TFs on glutathione beads, 16-mer random dsDNA library, 0.1% formaldehyde crosslink after washing; high values mean tight binding
# Details in all cases: protein: recombinant; tags: N-terminal GST; dsDNA, one strand shown
# [1] = molecular target: T1, ELK1 (Homo sapiens, UniProt P19419 1-428)
# T1 sequence: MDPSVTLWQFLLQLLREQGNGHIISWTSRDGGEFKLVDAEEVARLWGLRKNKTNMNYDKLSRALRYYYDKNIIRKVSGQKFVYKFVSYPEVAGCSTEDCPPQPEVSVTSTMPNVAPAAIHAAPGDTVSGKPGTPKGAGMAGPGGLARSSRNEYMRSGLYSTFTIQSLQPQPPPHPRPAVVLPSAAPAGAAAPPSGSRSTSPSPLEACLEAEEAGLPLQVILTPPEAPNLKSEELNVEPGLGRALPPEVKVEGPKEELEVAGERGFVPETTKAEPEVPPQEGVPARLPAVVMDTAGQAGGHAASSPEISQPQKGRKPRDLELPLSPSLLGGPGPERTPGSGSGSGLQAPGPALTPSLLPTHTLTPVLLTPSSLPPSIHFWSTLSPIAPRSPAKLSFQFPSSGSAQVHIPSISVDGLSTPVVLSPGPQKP
# Outline: (§1)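 Human transcription factors fused to GST were expressed in yeast, captured on glutathione beads, given DNA barcodes and pooled with a GST-only negative control. Pools were incubated with 200 nmole of a 16-mer random double-stranded DNA library in Tris/NaCl/DTT/glycerol buffer at room temperature for 30 min. They were then washed, crosslinked with 0.1% formaldehyde, proximity-ligated (BsaI/T4 ligase, 1 h, 37 °C), PCR-amplified and sequenced on an Illumina NextSeq500. Binding signal is each 6-mer's read frequency for a factor divided by its frequency for the GST control.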
# [2] = molecular target: T2, ERG (Homo sapiens, UniProt P11308 1-479)
# T2 sequence: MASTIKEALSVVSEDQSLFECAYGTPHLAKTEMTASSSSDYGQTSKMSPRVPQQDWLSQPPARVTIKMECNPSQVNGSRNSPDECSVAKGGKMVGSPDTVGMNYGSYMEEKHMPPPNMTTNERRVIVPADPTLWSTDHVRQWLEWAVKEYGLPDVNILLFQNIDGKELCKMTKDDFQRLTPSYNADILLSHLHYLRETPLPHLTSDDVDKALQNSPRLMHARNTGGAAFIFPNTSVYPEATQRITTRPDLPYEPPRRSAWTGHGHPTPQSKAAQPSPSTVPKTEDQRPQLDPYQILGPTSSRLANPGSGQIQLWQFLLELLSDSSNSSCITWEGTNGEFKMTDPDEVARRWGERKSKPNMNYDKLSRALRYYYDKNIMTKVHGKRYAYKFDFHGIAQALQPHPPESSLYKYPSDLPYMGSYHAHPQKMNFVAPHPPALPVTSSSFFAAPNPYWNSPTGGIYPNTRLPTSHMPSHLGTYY
# Outline: as §1
# [3] = molecular target: T3, EHF (Homo sapiens, UniProt Q9NZC4 1-300)
# T3 sequence: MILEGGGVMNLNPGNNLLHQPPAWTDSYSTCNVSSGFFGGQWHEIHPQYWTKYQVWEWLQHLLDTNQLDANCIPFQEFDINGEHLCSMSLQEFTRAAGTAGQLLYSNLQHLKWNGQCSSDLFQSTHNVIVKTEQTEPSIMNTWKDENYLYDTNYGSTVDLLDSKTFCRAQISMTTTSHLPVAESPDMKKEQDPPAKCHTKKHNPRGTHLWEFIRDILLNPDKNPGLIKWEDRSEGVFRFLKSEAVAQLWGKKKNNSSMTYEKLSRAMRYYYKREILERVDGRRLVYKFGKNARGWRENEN
# Outline: as §1
# [4] = molecular target: SPIB (Homo sapiens, UniProt Q01892 1-262)
# Chain of SPIB (Q01892 whole entry): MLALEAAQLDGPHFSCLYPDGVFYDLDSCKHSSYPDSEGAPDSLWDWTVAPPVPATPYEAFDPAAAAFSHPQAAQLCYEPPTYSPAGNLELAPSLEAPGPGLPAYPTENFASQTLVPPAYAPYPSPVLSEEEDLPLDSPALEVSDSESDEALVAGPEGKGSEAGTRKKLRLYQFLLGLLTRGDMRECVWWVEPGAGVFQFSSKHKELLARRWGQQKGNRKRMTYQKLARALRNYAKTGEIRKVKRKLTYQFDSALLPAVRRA
# Outline: as §1
# [5] = molecular target: T4, ELK3 (Homo sapiens, UniProt P41970 1-407)
# T4 sequence: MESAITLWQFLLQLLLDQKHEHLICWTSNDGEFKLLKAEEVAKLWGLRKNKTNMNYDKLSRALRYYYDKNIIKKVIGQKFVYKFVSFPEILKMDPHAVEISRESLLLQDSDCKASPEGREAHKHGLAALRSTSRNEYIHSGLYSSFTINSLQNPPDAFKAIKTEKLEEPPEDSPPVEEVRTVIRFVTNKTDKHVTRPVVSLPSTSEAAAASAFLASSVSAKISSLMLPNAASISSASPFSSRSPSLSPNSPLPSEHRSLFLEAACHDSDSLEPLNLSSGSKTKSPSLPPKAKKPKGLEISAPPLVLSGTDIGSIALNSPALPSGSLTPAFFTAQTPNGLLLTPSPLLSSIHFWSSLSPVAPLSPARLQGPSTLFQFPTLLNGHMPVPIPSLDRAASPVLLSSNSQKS
# Outline: as §1
# [6] = molecular target: T5, ELF3 (Homo sapiens, UniProt P78545 1-371)
# T5 sequence: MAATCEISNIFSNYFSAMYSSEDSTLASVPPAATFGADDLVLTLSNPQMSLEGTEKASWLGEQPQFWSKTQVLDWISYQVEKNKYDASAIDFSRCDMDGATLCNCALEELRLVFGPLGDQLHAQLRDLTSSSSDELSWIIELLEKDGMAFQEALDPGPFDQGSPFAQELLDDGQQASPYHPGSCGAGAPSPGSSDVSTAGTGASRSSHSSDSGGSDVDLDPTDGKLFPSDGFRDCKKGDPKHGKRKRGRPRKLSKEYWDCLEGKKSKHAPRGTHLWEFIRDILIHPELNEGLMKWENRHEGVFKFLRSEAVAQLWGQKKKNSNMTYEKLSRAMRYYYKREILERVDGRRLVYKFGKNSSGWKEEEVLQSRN
# Outline: as §1
# [7] = molecular target: ETV1 (Homo sapiens, UniProt P50549 1-477)
# Chain of ETV1 (P50549 whole entry): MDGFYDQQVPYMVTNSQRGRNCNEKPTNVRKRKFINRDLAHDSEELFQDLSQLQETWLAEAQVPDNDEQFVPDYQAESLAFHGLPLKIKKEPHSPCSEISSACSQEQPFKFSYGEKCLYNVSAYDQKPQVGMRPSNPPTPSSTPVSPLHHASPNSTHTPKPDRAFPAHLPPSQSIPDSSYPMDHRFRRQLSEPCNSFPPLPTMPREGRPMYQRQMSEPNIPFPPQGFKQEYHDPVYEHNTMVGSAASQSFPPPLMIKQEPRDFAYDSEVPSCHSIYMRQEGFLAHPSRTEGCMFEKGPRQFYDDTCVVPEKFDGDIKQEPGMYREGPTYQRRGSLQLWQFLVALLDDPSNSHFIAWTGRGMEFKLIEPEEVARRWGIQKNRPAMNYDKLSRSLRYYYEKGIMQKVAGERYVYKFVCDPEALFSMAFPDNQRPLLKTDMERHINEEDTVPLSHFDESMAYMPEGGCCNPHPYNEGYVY
# Outline: as §1
# [8] = molecular target: T6, ETS2 (Homo sapiens, UniProt P15036 1-469)
# T6 sequence: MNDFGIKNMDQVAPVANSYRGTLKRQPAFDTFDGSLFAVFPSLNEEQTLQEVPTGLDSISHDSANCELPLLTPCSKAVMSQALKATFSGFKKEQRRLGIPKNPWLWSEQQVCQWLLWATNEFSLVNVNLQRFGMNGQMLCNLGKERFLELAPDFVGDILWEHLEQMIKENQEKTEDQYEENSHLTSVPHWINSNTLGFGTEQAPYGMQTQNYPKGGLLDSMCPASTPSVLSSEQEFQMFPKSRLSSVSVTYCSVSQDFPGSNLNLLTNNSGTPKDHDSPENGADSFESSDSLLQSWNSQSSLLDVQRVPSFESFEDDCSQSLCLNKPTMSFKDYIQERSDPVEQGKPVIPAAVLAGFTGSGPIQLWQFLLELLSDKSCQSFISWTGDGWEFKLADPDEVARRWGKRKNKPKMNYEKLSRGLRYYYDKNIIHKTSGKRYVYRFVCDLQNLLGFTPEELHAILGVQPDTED
# Outline: as §1
# [9] = molecular target: T7, ETV7 (Homo sapiens, UniProt Q9Y603 1-341)
# T7 sequence: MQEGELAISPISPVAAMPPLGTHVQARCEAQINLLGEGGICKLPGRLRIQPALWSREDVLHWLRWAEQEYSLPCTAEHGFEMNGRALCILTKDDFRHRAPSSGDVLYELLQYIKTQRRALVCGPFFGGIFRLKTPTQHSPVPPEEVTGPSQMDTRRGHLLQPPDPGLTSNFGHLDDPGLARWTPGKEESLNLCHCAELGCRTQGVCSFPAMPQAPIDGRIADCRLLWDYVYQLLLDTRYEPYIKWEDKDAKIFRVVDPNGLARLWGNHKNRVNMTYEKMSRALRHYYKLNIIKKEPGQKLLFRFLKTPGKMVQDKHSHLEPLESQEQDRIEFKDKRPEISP
# Outline: as §1
# [10] = molecular target: T8, ETV3 (Homo sapiens, UniProt P41162-2 1-143)
# T8 sequence: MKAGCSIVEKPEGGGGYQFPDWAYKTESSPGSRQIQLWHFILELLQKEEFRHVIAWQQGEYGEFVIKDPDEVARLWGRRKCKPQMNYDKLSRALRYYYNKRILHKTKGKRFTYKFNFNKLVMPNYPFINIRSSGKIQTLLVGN
# Outline: as §1
# [11] = molecular target: ETV6 (Homo sapiens, UniProt P41212 1-452)
# Chain of ETV6 (P41212 whole entry): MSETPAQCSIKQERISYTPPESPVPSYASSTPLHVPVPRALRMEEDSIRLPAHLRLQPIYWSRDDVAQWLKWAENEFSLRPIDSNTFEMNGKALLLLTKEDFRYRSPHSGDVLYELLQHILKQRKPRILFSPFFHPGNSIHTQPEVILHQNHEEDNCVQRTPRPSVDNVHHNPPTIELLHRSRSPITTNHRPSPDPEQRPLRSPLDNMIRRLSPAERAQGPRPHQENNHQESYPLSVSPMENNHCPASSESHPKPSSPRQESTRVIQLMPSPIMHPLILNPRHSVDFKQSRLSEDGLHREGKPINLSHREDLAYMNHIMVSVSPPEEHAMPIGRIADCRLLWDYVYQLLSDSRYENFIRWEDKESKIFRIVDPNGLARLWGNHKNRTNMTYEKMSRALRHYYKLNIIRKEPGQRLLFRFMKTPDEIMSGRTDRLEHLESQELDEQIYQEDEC
# Outline: as §1
sequence,measurement,setting,value
GCCGGA,binding signal,[1],"1.17 fold enrichment (6-mer frequency, TF over GST control)"
same,binding signal,[2],"1.27 fold enrichment (6-mer frequency, TF over GST control)"
same,binding signal,[3],"1.08 fold enrichment (6-mer frequency, TF over GST control)"
same,binding signal,[4],"1.01 fold enrichment (6-mer frequency, TF over GST control)"
same,binding signal,[5],"1.11 fold enrichment (6-mer frequency, TF over GST control)"
same,binding signal,[6],"1.05 fold enrichment (6-mer frequency, TF over GST control)"
same,binding signal,[7],"1.07 fold enrichment (6-mer frequency, TF over GST control)"
same,binding signal,[8],"1.01 fold enrichment (6-mer frequency, TF over GST control)"
same,binding signal,[9],"1 fold enrichment (6-mer frequency, TF over GST control)"
same,binding signal,[10],"1.1 fold enrichment (6-mer frequency, TF over GST control)"
same,binding signal,[11],"1.07 fold enrichment (6-mer frequency, TF over GST control)"
